Results from ChEMBL document CHEMBL3988442, “University of Dundee, Small-Polar-MMV Screening Library” (2021).
Out of some 48,000 compounds screened, about 13,000 (27%) showed an effect of 50% or more. The list shows a part of the results.

system: Wolbachia pipientis; experiment: Anti-Wolbachia Cell-Based Screen; format: functional; design: scale not given: in the data most compounds retested in dose-response had high values; conditions: 5 µM

SMILES	Percent Effect
O=C(NCc1cc2n(n1)CCCN(Cc1ccc(Cl)s1)C2)C1CCC1	-18.59%
Cc1nn(C)c(C)c1OCC(=O)NCC(O)c1ccsc1 (stereo unspecified)	4.904%
O=C(CC1CCCO1)Nc1cccc(N2CCN(CC3CC3)CC2)c1 (stereo unspecified)	-9.056%
Cc1cnn(CC2CCCN2C(=O)c2ccc(F)c(F)c2)c1 (stereo unspecified)	123.6%
O=C(O)C(F)(F)F.c1ncn(Cc2cn3c(n2)CN(CC2CCCC2)CC3)n1	-2.888%
COCCN1CCCC2(CCN(c3cc(C)c(C#N)c(C)n3)C2)C1=O (stereo unspecified)	99.04%
COc1ccc(C2SC(C)=Nc3c2c(=O)[nH]n3C2CCCCC2)cc1O (stereo unspecified)	9.619%
CC(C)Cc1nc(NC(=O)c2cccnc2)n[nH]1	118.7%
Cc1cccc(CN2CCCC3(Cc4ccccc4CNC3=O)C2)n1 (stereo unspecified)	122.4%
O=C(NC[C@H]1OC[C@@H]2CN(Cc3ccco3)CC[C@@H]21)c1cscn1.O=C(O)C(F)(F)F	98.96%
COc1ccc2c(c1)CN(Cc1nc3ccsc3c(=O)[nH]1)CC2	-2.354%
O=C(O)C(F)(F)F.O=S(=O)(c1ccc(F)cc1)N1CC[C@H]2[C@H]1CCN2c1ncccn1	5.126%
CN1Cc2ccccc2CC2(CCN(C(=O)[C@H]3CCCO3)CC2)C1=O	-50.23%
CCS(=O)(=O)N1C[C@@H]2CN(Cc3ccco3)CCO[C@@H]2C1.O=C(O)C(F)(F)F	-13.85%
O=S(=O)(NCCN1CCOCC1)c1cncc(Cl)c1	-2.689%
CNC(=O)[C@@]12CCO[C@@H]1CCN(Cc1ccc3c(c1)OCO3)C2.O=C(O)C(F)(F)F	92.17%
Cc1noc(C)c1CN(C)Cc1csc(-c2ncccn2)n1	0.1209%
CCCn1nnc2c(sc3nc(N4CCOCC4)c4c(c32)CCC4)c1=O	106.2%
COc1ccc(C2CCCN2c2ccnc(C)c2Cl)c(OC)c1 (stereo unspecified)	-16.05%
O=C(Cn1nnc(-c2cc3ccccc3o2)n1)N1CCOCC1	-8.281%
Cc1nn(C)c(C)c1NC(=O)CNc1ccc(F)c(C(F)(F)F)c1	-4.336%
CO[C@H]1CCN(S(=O)(=O)c2cn(C)cn2)[C@H]1Cc1cccnc1.O=C(O)C(F)(F)F.O=C(O)C(F)(F)F	-4.938%

SMILES	Percent Effect
O=C(N1CCC(OCc2ccccn2)CC1)C1(c2ccc(F)cc2)CC1	-10.1%
Cc1cc(=O)n(C)cc1NC(=O)Cc1cccc(Cl)c1	5.962%
CC(C)C(=O)N1CCCC(Cc2ncccn2)C1 (stereo unspecified)	110.8%
Cc1cnc(N2CC[C@@H]3CN(Cc4ccncc4)CCO[C@@H]3C2)nc1.O=C(O)C(F)(F)F.O=C(O)C(F)(F)F	-11.53%
CCN1CC(C(=O)N2CCN(CCn3cccc3)CC2)CC1=O (stereo unspecified)	-5.842%
CN1CCCc2ccc(S(=O)(=O)NC(=O)C3CC=CC3)cc21	-3.642%
CS(=O)(=O)NCC1CCCCN1C(=O)c1cccc(C(F)(F)F)c1 (stereo unspecified)	93.67%
CCCc1cnc(C)nc1NC(C)Cc1cnccn1 (stereo unspecified)	-13.48%
Cn1c(Cn2cccn2)nnc1C1CCN(Cc2cccnc2N)CC1	-0.4084%
CCN(CC)Cc1cnc2n1CCN(Cc1c(C)noc1C)CC2.O=C(O)C(F)(F)F.O=C(O)C(F)(F)F	-10.46%
COc1ccc(NC(=O)c2ccoc2C)c(N2CCN(C(C)=O)CC2)n1	0.9885%
CNC(=O)C(C)(C)CNC(=O)Nc1cc(C)ccn1	-2.642%
FC(F)(F)c1ccc2nc([C@H]3CCN(C4CCOCC4)C3)[nH]c2c1	-2.136%
Cc1nnc2ccc(N3CCN(Cc4nccn4C)CC3)nn12	-5.258%
Cl.Nc1ncc(-c2csc(NC(=O)C[C@H]3COCCN3)n2)cn1	103.3%
NC(=O)CSc1ccccc1NC(=O)CC1C=CCC1 (stereo unspecified)	119.4%
Cc1nccn1-c1ccc(C(C)NCCC(C)C)cc1 (stereo unspecified)	-1.351%
Cc1cc(F)ccc1S(=O)(=O)NCC(O)c1cccn1C (stereo unspecified)	-4.916%
O=C(CNC(=O)c1ccc(Cl)cc1)Nc1nccs1	62.52%
O=C(CSC1=NS(=O)(=O)c2cc(F)ccc2N1)Nc1ccc(Cl)c(Cl)c1	112.6%
O=C(NCCNc1ncccn1)c1scnc1Cl	2.928%
O=C(c1cccc(OC2CCCC2)c1)N1CCCC(n2cncn2)C1 (stereo unspecified)	-3.661%

SMILES	Percent Effect
Cc1n[nH]cc1CNC1CCN(c2ccccc2)CC1.Cl	-14.69%
Fc1ccc(CN2CCCn3cnc(COCC4CC4)c3C2)cc1.O=C(O)C(F)(F)F	3.17%
Cn1cnc2c1CCN(CCCOc1ccc(S(C)(=O)=O)cc1)C2	-0.429%
COc1c(C(=O)N2CCOC(c3cccs3)C2)c(C)nn1C (stereo unspecified)	-3.946%
Cc1nc(CNCC2CCCN(C(=O)OC(C)(C)C)C2)cs1 (stereo unspecified)	4.206%
Cc1nc(C(=O)N2CCOC(Cc3ccc(F)cc3)C2)co1 (stereo unspecified)	139%
Cc1c(C(C)Nc2ncnc3sccc23)cnn1C (stereo unspecified)	-5.704%
O=C(N[C@@H]1CN(Cc2ccco2)[C@@H]2CCCO[C@@H]21)c1cscn1	106.9%
c1cc(C2CCN(Cc3nc(C4CC4)no3)CC2)[nH]n1	45.49%
O=c1n(CCNCc2ccc(-c3ccccc3)cc2)nc2ccccn12	92.23%
CNc1ccnc(N2CCC(c3nnc(CN4CCCC4)n3C)CC2)n1	5.752%
c1cc(CN2C[C@@H]3OCCN(CC4CCCO4)[C@@H]3C2)co1 (stereo partly specified)	-2.91%
Cc1cnn(CCC(=O)NC2CCc3nc(C)cn3C2)c1 (stereo unspecified)	105.9%
CC(COc1ccccc1F)NC(=O)N[C@@H]1C=C[C@H](CO)C1 (stereo partly specified)	-7.056%
CC(C)CC(NC(=O)CSCC(N)=O)c1cccs1 (stereo unspecified)	3.191%
CC(C)c1nc(C2CCCN2CCc2ccccn2)no1 (stereo unspecified)	92.65%
CNC(=O)[C@@]12CCC3(CCN(C(C)=O)CC3)[C@@H]1CN(S(C)(=O)=O)C2	-0.1611%
CCNc1cc2c(nn1)CCN(C(=O)CC1CCCCC1)C2	-4.667%
CNC(=O)Cn1cc(C#N)c(=O)c2cc(Br)ccc21	-8.636%
CN(C)C(=O)CO[C@H]1CN(Cc2ccsc2)[C@@H]2COC[C@H]12.O=C(O)C(F)(F)F	92.71%
CCc1cc(N[C@@H](CC(C)C)C(N)=O)n2nc(C)c(C)c2n1	1.157%
CC(Cn1cccn1)NC(=O)NCCCN1CCc2ccccc21 (stereo unspecified)	-6.742%

SMILES	Percent Effect
CCc1cc(C(F)(F)F)c2c(C)nn(CC(=O)O)c2n1	-1.783%
CC1(C)CN(C(=O)c2cnc(CN3CCCC3)s2)CC[C@]1(C)O	-20.27%
CCCS(=O)(=O)NCc1ncc(C)c(OC)c1C	21.89%
Cc1ccc2c(c1)c(CNC(=O)C1CCCN(CC(N)=O)C1)nn2C (stereo unspecified)	-18.62%
CC(C)CN1CC(c2nc(-c3cccc(F)c3)c[nH]2)CC1=O (stereo unspecified)	-7.334%
CC1CN(CC2CCCC2)CCN1c1ccc2nncn2n1 (stereo unspecified)	-0.9162%
c1ccc(CN2CCCC(CNc3ncnc4c3CCNCC4)C2)cc1 (stereo unspecified)	100.7%
Cc1nc(CCNC2CCN(Cc3ccccc3)C2)sc1C (stereo unspecified)	-12.11%
CCCC(=O)Nc1cc2c(cc1OC)NC(=O)CC2c1ccc(CC)o1 (stereo unspecified)	133.6%
CCS(=O)(=O)CC(=O)NC(C)c1ccc(F)cc1F (stereo unspecified)	5.956%
OCCn1nccc1C1CCN(CCCOc2ccc(F)cc2)CC1	-1.646%
CCC(C)(CC(=O)O)NC(=O)Cc1ccccc1Br (stereo unspecified)	0.3012%
Cc1cccc(C(=O)N2C[C@H]3CC[C@@H]2CN(S(=O)(=O)N(C)C)C3)n1	-20.97%
O=C1CO[C@H]2CN(Cc3c[nH]c4ccccc34)C[C@H]2N1	5.983%
Cn1ccc(C(=O)NCC2(O)CCN(c3cnccn3)C2)n1 (stereo unspecified)	120.2%
CCC(=O)N1CCC(c2nc(C)c3c(n2)N(C)CCC3)CC1	112.7%
COCC(=O)Nc1ccccc1Sc1c(C)n[nH]c1C	-1.881%
CN1C(=O)CC(c2ccccc2)C12CCN(c1ncccn1)CC2 (stereo unspecified)	-22.26%
COCCCN1CC2(CCCCN2C(=O)COC)CC1=O (stereo unspecified)	-19.41%
O=C(CCn1cncn1)Nc1ccc(F)cc1OCC1CC1	-2.529%
CC(C)c1cccc(NC(=O)N2CC(N(C)C)C2)c1	-4.396%
NC(=O)c1ccc(CNC2CCCSC2)cc1 (stereo unspecified)	-4.812%

SMILES	Percent Effect
O=C(c1cccnc1SC/C=C/c1ccccc1)N1CC[C@H](O)C1	8.97%
COc1cccc(Nc2nc(C3CCCNC3)c3sc(C)c(C)n23)c1.Cl (stereo unspecified)	119.3%
Cc1ncsc1C(=O)NC1CCN(c2ncccc2C#N)CC1	3.03%
Cc1nnc(NC(=O)CN2CCCC(c3ccn[nH]3)C2)s1 (stereo unspecified)	8.304%
CS(=O)(=O)N1CCCCC1CCc1ccc(O)cc1 (stereo unspecified)	6.219%
CC(C)c1cc(C(=O)N2CCN(CC3CC3)[C@@H]3CS(=O)(=O)C[C@@H]32)no1	5.38%
CCN1CC2(CCOCC2)c2cc(NS(=O)(=O)CC)ccc21.O=C(O)C(F)(F)F	93.24%
COc1ccc(C2=CCN(C(=O)CN(C)CC(C)C#N)CC2)cc1 (stereo unspecified)	-3.041%
CCCS(=O)(=O)N1CCC(NCc2c(C)nn(C)c2OC)CC1	-2.561%
O=C(N[C@@H]1CCNC[C@H]1O)c1ccc(F)c(F)c1	7.783%
Cc1cnc(CN(Cc2ccc(C#N)cc2F)C2CCN(C)C2)o1 (stereo unspecified)	0.7186%
CO[C@H]1CN(C(=O)c2ccc3oc(C)cc3c2)CC[C@@]12CCCO2	0.1168%
CCCc1nc(C(=O)N2CCCn3nc(CCC(=O)O)cc3C2)cs1	-10.82%
O=C(NC1CCCc2nc(N3CCOCC3)ncc21)C1CCCCC1 (stereo unspecified)	91.3%
Cc1nn(C(C)C)c(C)c1NC(=O)c1ccccc1	-6.028%
Cc1nc(C(=O)N2CCCC(c3nc(C(C)C)cs3)C2)c[nH]1 (stereo unspecified)	27.35%
c1cnn(CC2CCCN2Cc2ccc(-n3cccn3)cc2)c1 (stereo unspecified)	123%
CN(C)C(=O)c1ccc2c(c1)N(C)C(CC(=O)NC(CO)CO)CO2 (stereo unspecified)	0.9161%
